Structures are written as SMILES. The campaign covered roughly 69,000 compounds. About 8,600 (12%) showed an effect of 50% or more. The full list was thinned out, with strong results kept by preference.

This assay deals with Plasmodium berghei. As to the kind of experiment: Screen against P. berghei liver stage (PbLuc), transformed with Luciferase, at 10uM. Conditions: tested at 10 uM. The class given is functional, HepG2.
In the case of `Cc1ccnc(C2CCN(c3ccnc(C)n3)C2)n1` (configuration not stated), the INHIBITION was 10.9%.

As for `COc1cc(N2CCOC(c3ccc(F)cc3)C2)ncn1` (configuration not stated), the INHIBITION stood at 55.2%.

For the compound `Cc1cc(-c2cccc(C(=O)O)c2)nc(C2CCN(C(C)C)CC2)n1`, the INHIBITION was determined as 56%.

Take `COc1ccc(-c2nc3c([nH]2)CCNC3C(=O)O)c2ccc(C)nc12` (configuration not stated): the INHIBITION came out at 36.6%.

`COc1cccc(F)c1-c1c[nH]c(C)n1`: the INHIBITION came to 11.8%.

As to `O=C(c1ccnc(N2CCOC(C(F)(F)F)C2)c1)N1CCCC1` (configuration not stated), the INHIBITION is 7.77%.

As to `COc1ccc(C(C)NCc2cscn2)cc1Cn1cccn1` (configuration not stated), the INHIBITION is 41.4%.

On to `CN1CCCN(C(=O)c2nc3sccn3c2-c2ncc[nH]2)CC1`, for which the INHIBITION was -16%.

Consider `Nc1ccc(-c2cnc(C3CCCN3)cn2)cn1` (configuration not stated), for which the INHIBITION is reported as -4.175%.

Regarding `CC1CCCCN1c1nc2c(c(=O)[nH]1)CCN(Cc1ccc(O)cc1)C2` (configuration not stated), the INHIBITION is on record as 10%.

For `COCCn1ccc(NC(=O)CNC(=O)CC(C)(C)C)n1`, the INHIBITION was found to be 34.9%.

`CN(Cc1ccco1)[C@@H]1CN(C(=O)c2ccnnc2)[C@@H]2CCCO[C@H]12`: the INHIBITION is 41.8%.

Regarding `CS(=O)(=O)CC(=O)N1C[C@H]2CCC[C@@]2(COCc2ccccn2)C1`, the INHIBITION is 25%.

For the compound `O=C1[C@@H]2CN(c3ncnc4sccc34)C[C@]2(C(=O)O)CN1CC1CC1`, the INHIBITION is 29.2%.

On to `O=C(c1cncnc1)N1Cc2ccccc2OC2(CCOCC2)C1`, for which the INHIBITION came to -33.4%.

`Cc1ccc2c(n1)N(CCn1cccn1)CCN(C1CCOCC1)C2`: the INHIBITION is reported as -77.4%.

Take `CN(C)c1ncc(-c2cc(C(=O)N3CCCC3)n(CC3CC3)c2)cn1`: the INHIBITION is listed as 3.58%.

Take `CCc1ncc(CN2CCC(CCc3ccccc3)CC2)cn1`: the INHIBITION was found to be 37.8%.

For the compound `Cc1cc(Br)cnc1NCCN1CCC(N(C)C)CC1`, the INHIBITION came out at 64%.

With `Cc1cc(CN2CCN(Cc3ccc(C#N)cc3OC(F)F)CC2)no1`, the INHIBITION is recorded as 14.27%.

With `Cc1noc(C)c1CC(=O)N1CCN(Cc2cscn2)CC1`, the INHIBITION was 27.94%.

Take `COc1ccc(Cc2ncc3c(n2)CN(C(=O)C(C)(C)OC)C3)cc1`: the INHIBITION is 11.2%.

Regarding `CNC(=O)c1cc2c(nc1NCC1CC1)CCN(S(C)(=O)=O)CC2`, the INHIBITION stood at -8.94%.

Regarding `CCNC(=O)Nc1ccc(N2CCC(OC)CC2)c(C(F)(F)F)c1`, the INHIBITION was 89.6%.

For the compound `COc1ccc(CN2CCC3(CC2)CCN(CC2CC2)C3=O)cc1`, the INHIBITION was 52.4%.

In the case of `NC(=O)c1ccc(C2CN(Cc3ccc(F)cc3)CCO2)nc1` (configuration not stated), the INHIBITION worked out at 31.3%.

For `COC(=O)Cn1c(C)cc(=O)c2cc(F)ccc21`, the INHIBITION is 71.3%.

For the compound `Cc1nc(CN2CCCC(CCc3ccc(F)c(F)c3)C2)c[nH]1` (configuration not stated), the INHIBITION was 55.7%.

With `COCC(=O)N1CCCC1c1nccnc1Nc1nc(C)cs1` (configuration not stated), the INHIBITION was found to be 39.7%.

`OCC1(NCc2cnc(-c3ccccn3)s2)CCOCC1`: the INHIBITION was found to be -16.4%.

With `COc1ccc(CCC(=O)Nc2ccc3ncn(C)c(=O)c3c2)cc1`, the INHIBITION is listed as 22.3%.

In the case of `Cc1cc(CN2CCN(C(=O)NCc3cccs3)CC2)no1`, the INHIBITION came to -43.5%.

For `Cc1ncnc(NCC(C)N(C)c2ccccc2)c1C` (configuration not stated), the INHIBITION is 68.6%.

In the case of `CCN(C)S(=O)(=O)N1CCCC(CO)(CC=C(C)C)C1` (configuration not stated), the INHIBITION is -3.96%.

Take `Cc1ccsc1CN1CCC2(CC1)CC(OCc1cccnc1)CO2` (configuration not stated): the INHIBITION was 26%.

For `CSc1ccc(C(C(=O)O)N2CCCC2)cc1` (configuration not stated), the INHIBITION stood at 34.9%.

As to `CCC(=O)N1CCC(Cc2ccccc2-c2ccncc2)(C(=O)NC)C1` (configuration not stated), the INHIBITION came out at 6.32%.

In the case of `CSCC(=O)Nc1nccn1Cc1ccc(Br)cc1`, the INHIBITION is 50.8%.

Turning to `CC(C)CC(=O)N1CC[C@H]2N(C)CC[C@@]2(C(=O)Nc2cccnc2)CC1`, the INHIBITION is reported as 26.7%.

As to `COc1ccc(CN2CCOC(CCc3ccnc(N)c3)C2)cc1` (configuration not stated), the INHIBITION was 87.1%.

Turning to `Cn1c(SCC(O)COCc2ccccc2Cl)nnc1C1CC1` (configuration not stated), the INHIBITION came to 36.6%.

In the case of `O=C(NCc1cccs1)c1[nH]nc2c1CS(=O)(=O)CC2`, the INHIBITION was found to be -22.3%.

With `CCc1nnc(N2C[C@@H](NC(C)=O)[C@H](c3ccc(C)o3)C2)s1`, the INHIBITION was found to be 44.3%.

With `NC(=O)NC(=O)C(c1ccccc1)N1CCN(Cc2ccsc2)CC1` (configuration not stated), the INHIBITION is reported as 4.52%.

With `CC(C)(C)n1ncc2c1NC(=O)CC2c1cccs1` (configuration not stated), the INHIBITION is listed as -0.87%.

As to `COCc1ncc(CN2CC(Oc3c(C)cccc3C)C2)cn1`, the INHIBITION was 31.2%.

For `CNCc1cc(F)ccc1Oc1ccc(Cl)cc1`, the INHIBITION is 35.2%.

For the compound `CC(C)=CCN1C[C@@H]2CC[C@H]1CN(C(=O)CCc1nnc(C)[nH]1)C2`, the INHIBITION is listed as 41.2%.

Consider `O=C(NCc1cccnc1)[C@H]1C[C@@H]2CCN(c3ccncn3)C[C@H]2O1`, for which the INHIBITION is given as 48%.

Consider `c1ccc(CN2CCC3(COCc4cnc(NCC5CC5)nc43)C2)cc1` (configuration not stated), for which the INHIBITION was 43.9%.

For `CN(Cc1ccco1)[C@@H]1CN(Cc2cccs2)C[C@@H]2CCCO[C@@H]21`, the INHIBITION turned out to be 31.4%.

Turning to `O=C1O[C@@H]2CN(c3ccccn3)C[C@@H]2N1CCCc1ccc(F)cc1`, the INHIBITION was 86.7%.

For the compound `CCN1C[C@H]2C3(CCN(C(=O)NC(C)C)CC3)CC[C@@]2(C(=O)N(C)C)C1`, the INHIBITION was 28.5%.

For `Cc1cnc(N2CC[C@@H]3O[C@@H](COCC(=O)N(C)C)CC[C@@H]32)nc1`, the INHIBITION is listed as 18.2%.

As to `O=C(C1CCCC1)N1CC2(CCN(C3COC3)C2)OCc2ccccc21` (configuration not stated), the INHIBITION came to 53.2%.

For the compound `CNC(=O)[C@H]1C[C@H]2OCC[C@H]2N(Cc2ccc(C)o2)C1`, the INHIBITION is 10.3%.

Regarding `CSCC(=O)N1CCC2(CC1)c1ccccc1CC2O` (configuration not stated), the INHIBITION amounted to 65.1%.

As for `CN(C)C(=O)NCc1cc(=O)n2c(n1)CN(Cc1ccoc1)CCC2`, the INHIBITION came out at 5.41%.

As for `CS(=O)(=O)NCCC(=O)NCc1cccnc1-n1cnc2ccccc21`, the INHIBITION was found to be 41.2%.

With `Cc1ccc(-c2cc(C3=NC(=CN4CCN(C)CC4)NO3)[nH]n2)s1`, the INHIBITION is reported as 39.6%.

Regarding `CCn1ncc2c1CCCC2NCc1cc(OC)cc(OC)c1` (configuration not stated), the INHIBITION is given as 37.9%.

In the case of `Cc1ncsc1CNc1cccc(OCCN2CCCC2)c1`, the INHIBITION is 48.5%.

Take `CSc1ncc(C(=O)NCCn2nccc2C)cn1`: the INHIBITION is reported as 5.785%.

Take `Cc1noc(C)c1CN1CC[C@H]2C[C@H](c3ccncn3)O[C@@H]2C1`: the INHIBITION amounted to 34.6%.

As to `O=C(O)CN1CCC(C(F)(F)F)CC1`, the INHIBITION was found to be 2.4%.

Turning to `Cn1nc(COc2cccnc2)c2c1CCN(Cc1ccco1)C2`, the INHIBITION came to 31.4%.

Take `O=C(N1CCCCC1)N1CCN(c2ccc(Cl)nn2)C(=O)C1`: the INHIBITION is listed as 30%.

For the origin of these results see ChEMBL document CHEMBL4513216, “Probing the Open Global Health Chemical Diversity Library for Multistage-Active Starting Points for Next-Generation Antimalarials” (ACS Infect Dis, 2020).
